# Rows were chosen to be rich in hits. Some 21% of all compounds tested hit in one or more screens of this group.
# Sm TGR block: qHTS Assay for the Inhibitors of Schistosoma Mansoni Peroxiredoxins; purified TGR, DTNB reduction, TNB absorbance 405 nm; Potency, µM (series often up to 114 µM), for inactives: at the highest dose activity change, negative = inhibition, usual class: inhibitors; 360,000 tested, 3% active; also: potency is read from the fitted curve at half-maximal effect; % is scaled to controls: 0 for no effect and ±100 for the full control effect; nearly all actives have a fitted effect of over 60% in size
#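 TGR 20 nM + NADPH 100 uM (dispensed conc.), cpd preinc 15 min RT; start with NADPH (500 uM addition) then DTNB (15 mM addition). Kinetic TNB absorbance, 405 nm filter. Four-parameter Hill fit across titration.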
# NS1 function inh: qHTS Assay for Inhibitors of Influenza NS1 Protein Function; Potency, µM (top dose mostly 46.1 µM), without a hit: at the highest dose activity, positive = more growth; 270,000 tested, 0.4% active; calls by dose curve; also: potency is read from the fitted curve at half-maximal effect; actives are rising curves; nearly all actives have a fitted effect of over 50% in size
#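 Growth recovery, yeast-based: influenza A NS1 expressed in S. cerevisiae causes slow growth, and suppressors are detected by OD600. The parent strain without NS1 is used as positive control.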
# Pf growth 96h: Primary qHTS for delayed death inhibitors of the malarial parasite plastid, 96 hour incubation; Potency, µM (series often up to 28.7 µM), for the others: top-dose activity change, negative = inhibition, most hits filed as inhibitors; P. falciparum luciferase reporter growth, 96 h; 320,000 tested, 6.9% active; also: potency is read from the fitted curve at half-maximal effect; % is scaled to controls: 0 for no effect and ±100 for the full control effect
#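 Cell-based qHTS: luciferase-tagged P. falciparum in erythrocytes (2% hematocrit, 0.05% parasitemia final) incubated with compounds for 96 hours, 37 C, 5% CO2; luciferase detection reagent then added and luminescence measured.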
# Shiga inhibitor: A qHTS for Small Molecule Inhibitors of Shiga Toxin. Vero cells, Shiga toxin protein synthesis inhibition reporter. AID 2315, 2010. 290,000 tested, 9.2% active. inhibition, % at 38.7 µM; in the data active = inhibition mostly above about 28%, no sharp cut-off; inactive = mostly below about 43%; also: 0% is about no effect
# CHX counter: Cycloheximide Counterscreen for Small Molecule Inhibitors of Shiga Toxin; max response, %; cell reporter, cycloheximide protein synthesis inhibition counterscreen; 300,000 tested, 12% active; in the data active = max response mostly above about 13%, no sharp cut-off; inactive = mostly below about 14%; also: read at 38.3 µM for the half of the compounds with a filed dose; 0% is about no effect
# Pf growth 48h: Primary qHTS for delayed death inhibitors of the malarial parasite plastid, 48 hour incubation; P. falciparum luciferase growth in erythrocytes, 48 h; Potency, µM (doses to about 28.7 µM), without a hit: at the top dose activity change, negative = inhibition, most hits filed as inhibitors; 310,000 tested, 5.9% active; also: potency is read from the fitted curve at half-maximal effect; % is scaled to controls: 0 for no effect and ±100 for the full control effect
#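 Here the parasites carry a stable luciferase gene and grow inside erythrocytes in Albumax-based RPMI medium with compound for one erythrocytic cycle. Activity is scored as loss of luminescent signal.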
# Numbers without * were called inactive; i = inactive; ? = inconclusive; . = no result given; + = active, no number; [ ] = dose if it differs, or a comment. Unless noted, calls follow the shape of the dose curve; as a rule, active = well fitted curve in the direction sought with a large enough effect; inconclusive = small, poorly fitted or top-dose-only effect, or another doubt; inactive = no such curve, though single readings can be large; an effect the other way counts as inactive or inconclusive.
SMILES,Sm TGR block,NS1 function inh,Pf growth 96h,Shiga inhibitor,CHX counter,Pf growth 48h
CCOc1ccc(N(C(C)C(=O)NCc2ccco2)S(C)(=O)=O)cc1 (centres undefined),45µM*,-1%,6%,-13,-3,.
COc1ccc(OC)c(C2CC(=O)c3c([nH]c(C(=O)OCC4CCCCC4)c3C)C2)c1 (centres undefined),-1%,.,.,.,.,.
COc1ccc(NC(=O)CSCC(=O)N=c2sccn2C)cc1,6%,5%,8%,-3,1,4%
O=C(Cc1cn2ccsc2n1)NCc1ccccc1,-3%,-1%,.,7,11,2%
NS(=O)(=O)c1ccc(NC(=O)COC(=O)C2CC(=O)N(Cc3ccccc3)C2)cc1 (centres undefined),1%,.,3%,-14,-3,25%
Fc1ccc(N2CCN(c3nc(CN4CCOCC4)nc4scc(-c5ccccc5)c34)CC2)cc1,-11%,.,7.4µM*,-7,5,12µM*
COc1ccc(CCN(C(=O)C(F)(F)F)C(C(=O)NC2CCCCC2)c2cccs2)cc1 (centres undefined),-8%,-1%,?,-6,-2,9.3µM*
Cc1ccc(C(=O)CCC2CCCC2=O)cc1 (centres undefined),1%,-2%,87%,53*,50*,97%
O=C(c1ccco1)N1CCN(c2ncnc3c2[nH]c2ccccc23)CC1,?,-7%,5%,5,-1,?
COc1ccc(CNC(=O)C(NC(C)=O)C(=O)Nc2ccc(C(C)C)cc2)cc1 (centres undefined),3%,.,25%,27,-2,?
COc1cc(OC)cc(C(=O)N[C@H](C(=O)Nc2nc(-c3ccc(F)c(F)c3)cs2)C(C)C)c1,-13%,.,-50%[5.75 µM],-8,3,13µM*
COc1ccc(N(CC(=O)N2CCc3ccccc3C2)S(=O)(=O)c2c(C)nn(C)c2C)cc1,2%,-14%,1.2µM*,-3,0,.
Cc1ccnc(SCC(=O)c2cccs2)n1,-16%,13%,291%,84*,38*,145%
O=C(COc1ccccc1Cl)NCc1ccccc1,0%,-2%,?,54*,31*,24%
CCOC(=O)c1c(C)[nH]c(C(=O)C(C)OC(=O)c2ccc(NC(=O)CC#N)cc2)c1C (centres undefined),7%,.,10µM*,.,.,8.3µM*
O=C(NCc1ccccc1)C(c1ccccc1)N(C(=O)c1csnn1)c1ccccc1 (centres undefined),-1%,-17%,-6%,-4,-1,-3%
Clc1ccc(-n2nnnc2CN2CCOCC2)cc1,14%,1%,53%,-12,-2,6%
CCCCCn1c(=NC(=O)c2ccco2)c(C(=O)OCC)cc2c(=O)n3ccccc3nc21,?,17%,15µM*,4,-3,-38%
COc1ccccc1C(=O)O/N=C(/c1ccncc1)c1ccc([N+](=O)[O-])cc1,-15%,-4%,5.2µM*,-7,-3,?
CCCCCCSc1cc(-c2nc3ccc(C)cn3c2NCc2ccccc2)ccc1OC,4%,.,10µM*,.,.,4.1µM*
O=C(Nc1ncc([N+](=O)[O-])s1)c1cccs1,-21%,-148%,11%,27*,37*,140%
CCC(C(=O)NCCc1ccco1)n1nc(C)c2c(C)n(-c3ccccc3)nc2c1=O (centres undefined),-21%,7%,14%,-2,-3,-5%
CN1c2ccccc2C(C)(C)C12CC(CCl)=NO2 (centres undefined),40µM*,1%,8%,15,-3,0%
Cc1cc(NC(=O)CN2C(=O)NC(CC(C)C)C2=O)ccc1Br (centres undefined),-22%,.,7%,.,.,-14%
CSc1ncccc1C(=O)OCC(=O)c1cc(C)n(CC2CCCO2)c1C (centres undefined),12%,-6%,24%,56*,39*,15%
SMILES,Sm TGR block,NS1 function inh,Pf growth 96h,Shiga inhibitor,CHX counter,Pf growth 48h
COc1ccc(C(=O)Nc2ccccc2C(=O)N/N=C/c2cccc3ccccc23)cc1,-18%,3%,-2%,119*,31*,26%
Fc1ccccc1CNCCc1ccc2c(c1)OCO2,10µM*,0%,15%,23,3,30%
O=C1c2ccccc2C(=O)N1CC(O)Cn1nnc2ccccc21 (centres undefined),3%,3%,9.3µM*,-4,-1,-3%
COc1ccc(N(CC(=O)NCCSCc2ccccc2Cl)S(C)(=O)=O)cc1Cl,7%,-4%,?,-7,-2,-17%
COCC1CCN(C(=O)c2ccc3oc(CCCc4ccccc4)nc3c2)C1 (centres undefined),4%,-6%,3.7µM*,39,29*,-24%
Cc1ccc(C)c(NC(=O)Cn2cc(C(=O)c3cccs3)c3ccccc32)c1,1%,.,.,.,.,.
CC(=O)c1cc(NC(=O)c2ccc(C)cc2)c(=O)oc1C,40µM*,-2%,112%,72*,28,105%
C[N+](C)(C)c1ncnc2c1ncn2[C@@H]1CCCCO1,.,3%,.,.,.,.
CNC(=O)COC(=O)c1ccc(Cl)c(S(N)(=O)=O)c1,1%,-3%,89%,-1,-2,70%
OCc1c[nH]c(=S)n1CCOc1cccc(C(F)(F)F)c1,-25%,3%,5%,-7,-3,-7%
CN1CCSc2ccc(C(=O)Nc3cc(F)ccc3F)cc21,2%,-7%,334%,81*,54*,193%
CC(Sc1nnc(C2CC2)n1C1CC1)C(=O)N(C)Cc1cccc(F)c1 (centres undefined),-4%,.,?,.,.,3%
Cc1ccccc1N1CCN(C(=O)CN2C(=O)c3ccccc3C2=O)CC1,9%,-9%,.,198*,38*,29%
C=CCNC(=S)NN=C1CCCCCCC1,-30%,.,-93%[5.75 µM],38,10,8.3µM*
COc1cccc(C(C(=O)NC(C)(C)C)N(C(=O)CCC(=O)Nc2cc(C)on2)C(C)C)c1OC (centres undefined),-23%,-7%,?,-4,-1,12µM*
CC(=O)OCC#CCSc1nnc(-c2cccc(Br)c2)o1,3%,.,.,.,.,.
O=C(CSc1nc2ccccc2s1)N/N=C/c1cc([N+](=O)[O-])ccc1O,11%,-43%,-7%,40*,17*,?
CCOC(=O)N/N=C(C)/C=C/c1ccco1,32µM*,6%,?,31,21*,-15%
CC1CCCCC1NC(=O)CCCn1c(=S)[nH]c2ccccc2c1=O (centres undefined),1%,.,15µM*,-2,1,?
O=C(NCCN1C(=O)S/C(=C\c2ccccc2)C1=O)c1cc(S(=O)(=O)N2CCOCC2)c(Cl)cc1Cl,-5%,9%,?,-6,-1,?
N[C@H](Cc1c[nH]c2ccccc12)P(=O)(O)O,.,-3%,.,.,.,.

# Screens: PubChem BioAssay, National Center for Advancing Translational Sciences (NCATS)
